Source: PubChem BioAssay AID1030 (National Center for Advancing Translational Sciences (NCATS), 2008)
Screen size: about 220,000 compounds; about 16,000 (7.3%) were called active. Another 25% or so got no clear call; they are omitted. Calls come from the whole dose curve; as a rule, active = well fitted inhibition curve with a large enough effect (not every such curve was filed as active); inconclusive = small, poorly fitted or top-dose-only effect, or another doubt; inactive = no such curve, though single readings can be large or run the other way. The entries come from a sample that favours actives as a whole.

molecular target: Aldehyde dehydrogenase 1A1 (Homo sapiens) (UniProt P00352); experiment: qHTS Assay for Inhibitors of Aldehyde Dehydrogenase 1 (ALDH1A1); conditions: Purified ALDH1A1, NADH fluorescence, propionaldehyde substrate; series mostly up to 75.3 µM; activity, negative = inhibition: at the top concentration;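 for activity, negative = inhibition: plate controls were no enzyme wells and a reference inhibitor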
Sequence (P00352 whole entry, looked up): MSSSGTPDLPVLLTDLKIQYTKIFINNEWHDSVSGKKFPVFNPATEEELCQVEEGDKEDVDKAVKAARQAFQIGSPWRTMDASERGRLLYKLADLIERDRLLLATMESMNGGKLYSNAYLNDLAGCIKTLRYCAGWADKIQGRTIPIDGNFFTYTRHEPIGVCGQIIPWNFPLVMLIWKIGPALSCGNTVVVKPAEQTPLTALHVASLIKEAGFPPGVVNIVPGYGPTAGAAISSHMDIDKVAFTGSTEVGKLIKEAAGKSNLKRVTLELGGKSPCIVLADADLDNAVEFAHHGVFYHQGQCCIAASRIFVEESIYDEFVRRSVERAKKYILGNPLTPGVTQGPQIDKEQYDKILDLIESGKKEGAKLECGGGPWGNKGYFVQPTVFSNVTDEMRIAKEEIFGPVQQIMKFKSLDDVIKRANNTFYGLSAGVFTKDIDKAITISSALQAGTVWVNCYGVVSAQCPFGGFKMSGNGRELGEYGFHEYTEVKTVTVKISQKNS
Potency is the fitted concentration of half-maximal effect.

Row | SMILES | activity, negative = inhibition | Potency
1 | Cc1ccc2[nH]c3c(c2c1)CN(C(=O)CN1CCN(c2ccccc2)CC1)CC3 | – | 17.8 µM (active)
2 | Cn1ccc(=NC=C(C#N)C#N)c2ccccc21 | -12.3% (inactive) | –
3 | Cc1cccc(NC(=O)c2sc3nc4c(c(-c5ccco5)c3c2N)CCC4)c1 | – | 12.6 µM (active)
4 | Cc1nc(Cl)c2oc3ccccc3c2n1 | -6.54% (inactive) | –
5 | CCOC(=O)C1=C(NC(=S)NC(=O)c2ccccc2)c2ccccc2CC1(C)C | – | 20 µM (active)
6 | CN1CCN(C(=O)C2C3C=CC(C3)C2C(=O)O)CC1 (centres undefined) | 14.6% (inactive) | –
7 | Cc1cc(C)c(C(N)=O)c(Cl)n1 | 3.59% (inactive) | –
8 | CN(C)S(=O)(=O)c1cccc(NC(=S)N/N=C/C(=O)c2ccccc2)c1 | – | 8.91 µM (active)
9 | Cc1ccc2nsnc2c1S(=O)(=O)N1CCCC1C(=O)O (centres undefined) | -3.73% (inactive) | –
10 | Cc1cc(C)c(OCCN2CC(C)OC(C)C2)c(Br)c1 (centres undefined) | -12.9% (inactive) | –
11 | CC1CCN(S(=O)(=O)c2ccc(S(=O)(=O)NCc3cccnc3)cc2)CC1 | -2.72% (inactive) | –
12 | Fc1cccc(CSc2nnc3ccc(-c4ccncc4)nn23)c1 | 4.55% (inactive) | –
13 | S=C(Nc1ccc(Br)cc1Cl)N1CCC2(CC1)OCCO2 | 2.04% (inactive) | –
14 | COc1ccc(C(=O)NC(=S)Nc2ccc(Cl)cn2)cc1OC | 10% (inactive) | –
15 | O=C(Nc1nnc(Cc2ccc(Cl)cc2)s1)c1cccnc1 | -0.189% (inactive) | –
16 | Cc1cc2c(c(=O)n1Cc1ccco1)C(c1ccccc1)C(C#N)=C(N)O2 (centres undefined) | 5.32% (inactive) | –
17 | CCN(CC(=O)Nc1ccc2c(c1)OCCO2)Cc1cc(=O)oc2cc(C)c(C)cc12 | – | 10 µM (active)
18 | O=C(c1ccc(F)cc1)N1CCC(n2nnc3ccccc32)CC1 | -4.1% (inactive) | –
19 | CC(C)C(O)C1CCN(Cc2nc(Cc3ccccc3Cl)no2)CC1 (centres undefined) | -0.592% (inactive) | –
20 | CCn1cc(C(=O)NCC2CCCO2)c(=O)c2cc(S(=O)(=O)N3CCCCC3)ccc21 (centres undefined) | – | 15.8 µM (active)
21 | O=C(/C=C/c1c(Cl)cccc1Cl)NCc1ccccc1 | 5.21% (inactive) | –
22 | O=C(Nc1nnc(SCc2ccc(Cl)cc2Cl)s1)C1COc2ccccc2O1 (centres undefined) | -4.92% (inactive) | –
23 | CCC1(C(=O)c2ccccc2)C(c2cccc([N+](=O)[O-])c2)C1(C(=O)OC)C(=O)OC (centres undefined) | 16% (inactive) | –
24 | O=C1Nc2cc(Cl)c(Cl)cc2N(O)N1c1ccccc1Cl | 6.43% (inactive) | –
25 | N#Cc1cccc(CS(=O)(=O)c2nnnn2-c2cc(C(F)(F)F)cc(C(F)(F)F)c2)c1 | 3.86% (inactive) | –
26 | Cc1ccc(NC(=O)CC(=O)Nc2ccc(C)cc2)cc1 | 4.23% (inactive) | –
27 | O=C(Cc1ccccc1)NNC(=O)C1CCN(c2ncccn2)CC1 | -4.45% (inactive) | –

Row | SMILES | activity, negative = inhibition | Potency
28 | CCOC(=O)N1CC=C2C(C#N)=C(N)C(C#N)(C#N)[C@H](c3cccs3)[C@H]2C1 | – | 20 µM (active)
29 | NC1=NC2(CCCCC2)N(c2ccc(F)cc2F)C(N)=N1 | 7.42% (inactive) | –
30 | CCOC(=O)C(NC(C)=O)C(=O)Nc1ccc(OC)cc1 (centres undefined) | 6.93% (inactive) | –
31 | CCC(C)Sc1nc2c(c(=O)[nH]c(=O)n2C)n1CC(O)COc1cccc2ccccc12 (centres undefined) | – | 25.1 µM (active)
32 | C[C@H]1Cc2c(COc3ccccc3)nc3c(c2CO1)CN(C(=O)NCc1ccco1)CC3 | -1.72% [at 13.5 µM] (inactive) | –
33 | COc1ccccc1/C=C/C=N/n1c(-c2ccc(Cl)cc2Cl)n[nH]c1=S | – | 20 µM (active)
34 | CCCCCCCCCCOC(=O)C[N+](C)(C)CC1CCCCC1O (centres undefined) | 4.34% (inactive) | –
35 | COc1ccc(CCNCC(O)Cn2ccc3ccccc32)cc1OC (centres undefined) | 3.09% (inactive) | –
36 | CC(=O)Oc1ccccc1C1=NN(C(C)=O)C(c2ccccc2)C1 (centres undefined) | -3.23% (inactive) | –
37 | CCCCCc1ccc(-c2ccc(OCC)cc2)nc1 | 3.76% (inactive) | –
38 | CC(C)C[C@H](NC(=O)[C@H](O)[C@H](N)Cc1ccccc1)C(=O)O | 7.09% (inactive) | –
39 | N#Cc1cccc(Nc2c3c(nc4ccccc24)CCCC3)c1 | 2.92% (inactive) | –
40 | NNC(=O)C1CC(O)CN1S(=O)(=O)c1ccc(Cl)cc1 (centres undefined) | 4.39% (inactive) | –
41 | C=CCNC(=O)COC(=O)CNC(=O)c1cc(Cl)cc([N+](=O)[O-])c1 | -7.54% (inactive) | –
42 | Cc1ccc(CN2CCN(Cc3ccc(OCCO)cc3)CC2CCO)o1 (centres undefined) | 6.25% (inactive) | –
43 | CN(C)CCOc1ccc(Cl)cc1C(C)(C)C | -3.7% (inactive) | –
44 | Cc1cc(C)c(S(=O)(=O)N2CCOCC2)cc1C | 8.64% (inactive) | –
45 | CN(C)CC(C)(C)CNC(=O)c1cc(Br)cc(Br)c1O | -13.5% (inactive) | –
46 | O=C(NNc1cc(Cl)ccc1Cl)c1cccnc1Cl | 2.84% (inactive) | –
47 | COc1cc(C2CC(=O)c3cnc(NC(C)=O)nc3C2)cc(OC)c1OC (centres undefined) | -3.5% (inactive) | –
48 | CC(=O)c1ccc(NC(=S)NC(=O)CC(C)C)cc1 | 13.6% (inactive) | –
49 | Cc1ccc(-c2noc(CN3CCN(Cc4ccccc4)CC3)n2)cc1 | – | 28.2 µM (active)
50 | COC(=O)Cc1ccc(NC(=S)NCc2ccccc2)cc1 | 1.73% (inactive) | –
51 | O=C(CCCn1c(=O)c2sccc2n(CC(=O)NCC2CCCO2)c1=O)NCc1ccco1 (centres undefined) | -3.06% (inactive) | –
52 | CCOc1ccc(C(=O)N(Cc2ccc(N(C)C)cc2)C2CCS(=O)(=O)C2)cc1 (centres undefined) | – | 12.6 µM (active)
53 | CCNC(=O)CN(c1ccc(C)cc1)S(=O)(=O)c1ccc(SC)cc1 | – | 11.2 µM (active)
54 | CCSc1nc(C)nc2c1oc1ccccc12 | -4.26% (inactive) | –
